Rows were chosen to be rich in hits. Some 7.5% of all compounds tested hit in one or more screens of this group.
Rab9 prom act – activators of Rab9 promoter | Potency, µM (top dose mostly 9.22 µM), hits mostly activators | Huh7 Rab9 promoter-luciferase reporter, luminescence, 24 h | 320,000 tested, 2.8% active; also: nearly all actives have a fitted effect of over 60% in size
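Cells were plated at 1500 per well in reduced-serum medium with 10% FBS and left 2 h. Compound in DMSO was then added for 24 h at 37 °C. Reporter signal was read by luminescence after 10 min with luciferase detection reagent.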
ELG1 genotox – induces genotoxicity in HEK293T cells with luciferase-tagged ELG1; HEK293T ELG1-luciferase reporter, luminescence, 16 h; Potency, µM (top dose mostly 46 µM), hits mostly activators; 330,000 tested, 1.3% active; AID 504466; also: nearly all actives have a fitted effect of over 60% in size
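Cells (2,000/well) expressing the ELG1-luciferase fusion are dosed by pin tool and kept 16 hr at 37 °C, 5% CO2. Signal comes from ONE-Glo luciferase reagent after 30 min at room temperature.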
NPC1 prom act – activators of NPC1 promoter; Huh7 NPC1 promoter luciferase reporter, 24 h; 320,000 tested, 2.4% active; Potency, µM (series often up to 9.22 µM), usual class: activators; also: nearly all actives have a fitted effect of over 60% in size
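Quantitative HTS used a cell-based reporter: Huh7 cells stably bearing the NPC1 promoter upstream of luciferase were treated with compounds for 24 h, and promoter activation was read as luminescence.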
FLuc modulator – firefly luciferase modulation, counter-screen for miR-21 project. P08659. Potency, µM (series often up to 57.5 µM), actives largely listed as inhibitors. 360,000 tested, 6.9% active. purified FLuc, Km substrates, luminescence inhibition; also: nearly all actives have a fitted effect of over 55% in size
Target sequence (P08659 whole entry, looked up): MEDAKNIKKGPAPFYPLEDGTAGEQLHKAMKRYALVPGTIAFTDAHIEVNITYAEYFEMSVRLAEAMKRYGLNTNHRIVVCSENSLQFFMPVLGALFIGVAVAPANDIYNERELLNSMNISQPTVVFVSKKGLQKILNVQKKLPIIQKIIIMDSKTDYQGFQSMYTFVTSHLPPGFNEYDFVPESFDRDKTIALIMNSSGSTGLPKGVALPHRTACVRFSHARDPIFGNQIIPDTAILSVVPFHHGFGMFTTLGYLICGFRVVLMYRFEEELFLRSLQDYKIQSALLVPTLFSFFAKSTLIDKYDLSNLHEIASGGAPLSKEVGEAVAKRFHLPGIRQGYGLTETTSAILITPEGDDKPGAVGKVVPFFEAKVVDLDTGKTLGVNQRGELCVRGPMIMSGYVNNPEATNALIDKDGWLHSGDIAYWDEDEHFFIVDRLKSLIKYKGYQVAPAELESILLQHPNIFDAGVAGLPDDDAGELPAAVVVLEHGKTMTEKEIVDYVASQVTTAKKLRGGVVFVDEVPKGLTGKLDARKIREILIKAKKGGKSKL
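Purified P. pyralis luciferase, 10 nM final, with Km-level 10 uM D-luciferin and 10 uM ATP in 50 mM Tris acetate pH 7.5, 10 mM Mg acetate, 0.01% Tween-20, 0.05% BSA; 6-point qHTS titration about 60 µM downward; luminescence read.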
SMN2 splice enh – SMN2 splice variant enhancement. HEK293 SMN2-luciferase splicing reporter, luminescence, 30-36 h. Potency, µM (doses to about 46.1 µM), actives largely listed as activators. 210,000 tested, 2.8% active. AID 1458; also: nearly all actives have a fitted effect of over 55% in size
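HEK293 cells carry an SMN2 minigene-luciferase reporter in which exon 7 inclusion puts luciferase in frame. Cells were seeded at 2000 cells/well, attached for 10-12 hours, then exposed to compounds for 30-36 hours at 37C before ONE-Glo luminescence.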
A number is an active result; - = inactive; ? = inconclusive; . = no result given; ! = repeats disagree; [ ] = another dose, or the depositor's remark. Calls follow the shape of the dose curve; as a rule, active = well fitted curve in the direction sought with a large enough effect; inconclusive = small, poorly fitted or top-dose-only effect, or another doubt; inactive = no such curve, though single readings can be large; an effect the other way counts as inactive or inconclusive.

SMILES	Rab9 prom act	ELG1 genotox	NPC1 prom act	FLuc modulator	SMN2 splice enh
O=C(N/N=C/c1ccccc1)c1ccc2c(c1)OCO2	0.398µM	?	0.562µM	?	.
COc1ccc(S(=O)(=O)N2CCCCCC2)cc1C(=O)N(C)CC(=O)Nc1ccccc1Br	-	-	-	-	.
Nc1nn(-c2ccccc2)c(N)c1N=Nc1ccc2c(c1)OCO2	0.63µM	?	?	1.7µM	6.3µM
O=C(Nc1cccc([N+](=O)[O-])c1)c1ccc2nc(N3C(=O)CCC3=O)sc2c1	-	-	-	-	-
Cc1ccccc1C(=O)Nc1ccc(S(=O)(=O)N2CCN(C)CC2)cc1	-	-	-	-	-
CSc1nnc(-c2ccccc2SC)o1	-	-	-	-	-
CCc1cc(C(=O)NNC(=S)Nc2cccc(C)c2)cs1	3.16µM	-	3.55µM	3.38µM	14.1µM
O=[N+]([O-])c1nn(-c2ccc3c(c2)OCCO3)n(O)c1=NC1CCCCCC1	?	?	-	16.9µM	-
O=C(Nc1ccc2c(c1)OCO2)c1ccc(Br)o1	2.82µM	18.4µM	2.51µM	23.9µM	11.2µM
O=C(Nc1ccc2c(c1)OCO2)c1cc2n(n1)C(C(F)(F)F)CC(c1ccccc1)N2 (configuration not stated)	-	-	-	-	-
COc1ccc(/C=C2\SC(=S)N(CC(=O)NC3C=CS(=O)(=O)C3)C2=O)cc1 (configuration not stated)	-	-	-	1.9µM	.
Cc1cccnc1NC(=O)c1ccc2c(c1)NC(=O)C(C)S2 (configuration not stated)	-	?	-	16.9µM	.
COc1cc(NC(=O)c2oc3ccccc3c2C)ccc1NC(=O)c1ccco1	?	-	-	5.4µM	.
COc1cc(/C=C2\N=C3CCCCCN3C2=O)ccc1O	-	?	-	16.9µM	?
Cc1cccc(NS(=O)(=O)c2c(C)n[nH]c2C)c1	-	-	-	-	-
CC(C)CCNc1ncnc2[nH]ncc12	.	.	.	.	-[9.22 µM]
COc1ccc(-c2oc3ncn4nc(-c5cccc(C)c5)nc4c3c2-c2ccc(OC)cc2)cc1	.	.	.	-	-
CCCCc1cc2ccccc2c(OCCN(C)C)n1	-	-	-	-	-
Cc1ccc(NC(=O)c2cc(-c3ccccc3)nn2-c2ccccc2)cc1	-	-	-	-	-
c1ccc(N/N=C(\Cc2nc3ccccc3[nH]2)c2ccccc2)cc1	-	?	?	7.57µM	12.6µM
O=C(CCn1c(=O)sc2ccccc21)Nc1nccs1	-	?	-	13.5µM	-
Cc1ccc(C)c(NC(c2ccccc2)c2nnc(-c3ccccc3F)o2)c1 (configuration not stated)	.	.	.	15µM	-
CC(=O)Cn1nnc2sc(-c3ccccc3)cc2c1=O	?	?	?	?	14µM
O=C(O)C/C=C\CC(=O)O	.	.	.	.	-[9.22 µM]
O=C(O)c1cccc(NC(=O)c2cccc(S(=O)(=O)N3CCc4ccccc4C3)c2)c1	-	-	-	21.3µM	-
SMILES	Rab9 prom act	ELG1 genotox	NPC1 prom act	FLuc modulator	SMN2 splice enh
Cc1ccc(-c2csc(N3C(=N)SCC3=O)n2)cc1	2.8µM	10µM	?	2.4µM	.
CN(C)c1ccc(-c2nnc(SCC3CCCO3)n2C)cc1 (configuration not stated)	3.16µM	?	?	?	.
Clc1ccc2oc(-c3ccccn3)nc2c1	3.2µM	?	2.5µM	-[2.3 µM]	16µM
Clc1cccc(Cl)c1C1=NOC(c2nnc(-c3ccccc3)o2)C1 (configuration not stated)	?	-	-	19µM	.
COc1ccc(C(=O)NCC(=O)N2CCN(c3ccccc3)CC2)cc1	-	-	-	-	.
CCCOC(=O)c1ccc(NC(=O)C(=O)NCCN(CC)CC)cc1	-	-	-	-	-
CCCOc1ccc(C(=O)NNC(=S)NC(=O)c2cc(-c3ccc(Cl)cc3)nc3ccccc23)cc1	-	-	-	?	-
Cc1ccc(C(=O)Nc2ccc(SC(F)F)cc2)s1	1.3µM	?	2.8µM	6.7µM	7.1µM
O=C(N/N=C/c1ccc2c(c1)OCO2)c1cccc(NC(=O)c2ccccc2Cl)c1	-	?	-	2.7µM	.
Cc1nn(-c2ccccc2)c(N)c1N=Nc1cccnc1	?	18µM	?	13µM	13µM
COc1ccccc1-c1nnc(SC(C)C(=O)N2CCOCC2)o1 (configuration not stated)	-	?	-	-	.
CCc1ccc(Nc2nc3ccccc3nc2NS(=O)(=O)c2ccccc2)cc1	.	.	.	?	-
NC(=O)c1ccc(NC(=O)COC(=O)c2c3c(nc4ccccc24)/C(=C\c2cccs2)CCC3)cc1	-	-	-	?	-
Cc1c(NC(=S)NC(=O)c2cccc([N+](=O)[O-])c2)c(=O)n(-c2ccccc2)n1C	-	-	-	-	.
CC(C)c1cc(C(=O)N/N=C/c2cccnc2)cs1	-	-	-	?	?
CCCCc1c(C)nc(Nc2ccc(OC)cc2)[nH]c1=O	-	-	-	-	-
CC1CC(=O)C2=C(C1)Nc1nc3ccccc3n1C2c1cccnc1 (configuration not stated)	-	-	-	-	-
O=C(O)c1cccc(NC(=O)c2cn(-c3ccccc3)nc2-c2ccc(F)cc2)c1	-	-	-	4.78µM	.
C/C(=N\NC(=O)c1ccc(Cl)c(Cl)c1)c1ccccn1	-	?	-	?	.
CC(C)(C)NC(=O)N1CCN(c2nc(-c3ccccc3)ns2)CC1	3.55µM	-	?	-	.
CCOc1ccc(-c2cc(NC(=O)Nc3ccccc3Cl)c(C(=O)OC)s2)cc1	.	.	.	8.5µM	-
Cc1ccc(NS(=O)(=O)c2c(C)nc3sc(C)cn3c2=O)c(C)c1	.	.	.	-	.
CCOc1nc(-c2ccccc2)ccc1-c1noc(-c2ccc(C)cc2)n1	.	.	.	-	-
CCOC(=O)c1cnc2c(ccc3ccccc32)c1NCCCN(C)C	-	?	-	7.57µM	.
c1csc(-c2nc(-c3ccc(-c4ccon4)s3)no2)c1	0.35µM	2.3µM	0.56µM	0.6µM	.
SMILES	Rab9 prom act	ELG1 genotox	NPC1 prom act	FLuc modulator	SMN2 splice enh
C/C(=N\NC(=O)OC(C)(C)C)c1ccc(-n2ccnc2)cc1	-	-	-	-	-
CCCn1cc2c(c1-c1ccc(C)cc1)c(=O)n(C)c(=O)n2C	-	-	-	-	.
CN(Cc1ccncc1)C1CC(=O)N(c2ccc(F)cc2)C1=O (configuration not stated)	-	-	-	-	-
Cc1ccc(C(=O)OCc2nc3ccccc3s2)o1	?	?	-	15µM	.
CC(=O)n1cc(/C=N/NC(=O)c2ccc(Cl)cc2)c2ccccc21	-	-	-	3.4µM	.
O=C(CCc1nc(-c2ccccc2Cl)no1)NCC1CCCO1 (configuration not stated)	-	-	-	-	-
COc1ccc(CNC(=O)c2cc(C3CC3)nc3c2c(C)nn3-c2cccc(Cl)c2C)cc1	.	.	.	-	.
O=C(O)COc1ccc(/C=N/NC(=O)c2cn(-c3ccccc3)nc2-c2ccccc2)cc1	-	-	-	4.78µM	.
O=C(NC(=S)Nc1ccccn1)c1cncc(Br)c1	?	-	?	15µM	-
Cc1cccc(NC(=S)NNC(=O)c2sccc2C)c1	?	?	-	15.1µM	-
O=[N+]([O-])c1ccc2oc(C3CCCCC3)nc2c1	?	?	-	16.9µM	.
COc1cccc(/C=N/Nc2ncnc3c2[nH]c2ccc(C)cc23)c1OC	-	-	-	1.5µM	.
